According to PubChem BioAssay (Tox21):
Where “and” joins values, the source holds several entries; their conditions need not be identical. Equal entries are not always repeated. Results filed as inconclusive are left out. Calls of active or inactive are those of the source. Calls follow the shape of the dose curve; as a rule, active = well fitted cell-killing curve with a large enough effect in the repeat runs; inconclusive = weak or mixed curves, or effect the other way; inactive = flat fitted curve, though single readings scatter.

Experiment: qHTS RealTime-Glo MT Cell Viability Assay in HEK293 cells - 40 hour (AID 1224874); also: nearly all actives have a fitted effect of over 50% in size
Conditions: RealTime-Glo luminescence; max response: active compounds read low
Text: U.S. Tox21 Program National Center for Advancing Translational Sciences [NCATS] NIH Chemical Genomics Center [NCGC] U.S. Environmental Protection Agency [EPA] National Institutes of Environmental Health Sciences [NIEHS] National Toxicology Program [NTP] U.S. Food and Drug Administration [FDA] Tox21 Assay Overview: Measure of cell viability is critical in the cell-base assay. Analysis of cell viability is necessary for the characterization of cell responses to cytotoxic drugs and environmental stress. A RealTime-Glo MT Cell Viability Assay to monitor cell viability in real time of continues cell culture during 40 hours of compound treatment was used to screen Tox21 10K library compounds in Hek293 cells. The RealTime-Glo MT Cell Viability Assay is a nonlytic, homogeneous, bioluminescent method to measure cell viability in real time using a simple, plate-based method. The assay involves adding NanoLuc luciferase and a cell-permeant prosubstrate to cells in culture. Viable cells reduce the proprietary prosubstrate to generate a substrate for NanoLuc luciferase. This substrate diffuses from cells into the surrounding culture medium, where it is rapidly used by the NanoLuc Enzyme to produce a luminescent signal. The signal correlates with the number of viable cells, making the assay well suited for cytotoxicity studies.
Tox21 Assay Protocol Summary: The mixture of Hek293 cell suspension and reagents were dispensed at 600cells/6 ul/well in 1536-well tissue culture treated black solid bottom plates using a Multidrop dispenser. After the assay plates were incubated at a 37 C/5% CO2 incubator for 5 hours, 23 nL of compounds dissolved in DMSO, positive and negative controls was transferred to the assay plate by a pintool work station. The plates were incubated at 37 C for 40 hours. The luminescence intensity were measured at 0h, 8h, 16h, 24h, 32h and 40h time points using ViewLux plate reader during compound treatment.
% is scaled to controls: 0 for no effect and ±100 for the full control effect; potency is read from the fitted curve at half-maximal effect.

Q: For Nc1ccc(C(=O)O)c(O)c1, which max response is on record?
A: The max response was -4.05% (inactive).

Q: For CCCCCCCCCCCCCCCC[N+](C)(C)CC, which Potency is on record?
A: The Potency was 4.38 µM (active) and 3.38 µM (active).

Q: With c1cnccn1 as the compound, how does the max response read?
A: Its max response is 2.57% (inactive).

Q: For O=C1c2ccccc2C(=O)N1SC1CCCCC1, which Potency is on record?
A: The Potency was 21.9 µM (active) and 38.9 µM (active).

Q: For CCCC1CCC(=O)CC1, which max response is on record?
A: The max response was 11.1% (inactive).

Q: With C=C(C)C(=O)OCCCCCCCCCC as the compound, how does the max response read?
A: The max response was 14.3% (inactive).

Q: Which max response does the source give for CC/C=C\CCCCCO here?
A: Its max response is 9.87% (inactive).

Q: With COCCOc1cc2cc(C(=O)NC3CCN(C(C)C)CC3)n(CC(=O)Nc3ccc(Cl)cn3)c2cn1 as the compound, how does the max response read?
A: The max response was -25.3% (inactive).

Q: Which max response does the source give for O=C(O)c1cc(N=Nc2ccc([N+](=O)[O-])cc2)ccc1O here?
A: The max response was -17% (inactive).

Q: For CC(=O)[C@H]1CC[C@H]2[C@@H]3CCC4=CC(=O)CC[C@]4(C)[C@H]3CC[C@]12C, which Potency is on record?
A: The Potency was 13.7 µM (active) and 17.4 µM (active).

Q: With CCCc1ccc(OCC(=O)N2CCN(C(=O)COc3ccc(CCC)cc3OC)CC2)c(OC)c1 as the compound, how does the Potency read?
A: The Potency was 8.49 µM (active).

Q: With COc1ccc(NC(=O)CC(C)=O)cc1 as the compound, how does the max response read?
A: The max response was 8.59% (inactive).

Q: Which max response does the source give for COc1cccc(OC)c1C(=O)O here?
A: Its max response is 0.328% (inactive).

Q: With O=c1[nH]c2ccccc2n1CCCN1CCN(C(c2ccccc2)c2ccccc2)CC1 as the compound, how does the Potency read?
A: Its Potency is 12 µM (active).

Q: Which max response does the source give for CC1(C)CCC[C@]2(C)[C@H]3CC(=O)O[C@]3(C)CC[C@@H]12 here?
A: The max response was -15.3% (inactive).

Q: Which max response does the source give for CN1CCN2c3ccccc3Cc3ccccc3C2C1 (stereo not given) here?
A: The max response was -5.98% (inactive).

Q: With Cc1ccc(C)cc1 as the compound, how does the max response read?
A: Its max response is 12.3% (inactive).

Q: Which max response does the source give for Clc1nnc(Cl)c2ccccc12 here?
A: Its max response is -4.03% (inactive).

Q: Which max response does the source give for COC(C)=O here?
A: The max response was -13.9% (inactive).

Q: With OCC(F)(F)F as the compound, how does the max response read?
A: Its max response is 19.1% (inactive).

Q: Which max response does the source give for C#Cc1ccc(-c2ccccc2F)cc1 here?
A: The max response was 5.33% (inactive).

Q: Which max response does the source give for O=C(O)c1cc(=O)c2ccccc2o1 here?
A: Its max response is 1.84% (inactive).

Q: For CN(C)c1ccc(C(=C2C=CC(=[N+](C)C)C=C2)c2ccc(N(C)C)cc2)cc1, which Potency is on record?
A: Its Potency is 1.73 µM (active) and 4.9 µM (active) and 1.69 µM (active).

Q: With CC(C)(C)c1ccc(C(O)CCCN2CCC(C(O)(c3ccccc3)c3ccccc3)CC2)cc1 (stereo not given) as the compound, how does the Potency read?
A: The Potency was 4.77 µM (active).

Q: Which max response does the source give for Cc1cc(-n2nc3ccc(Cl)cc3n2)c(O)c(C(C)(C)C)c1 here?
A: Its max response is -5.47% (inactive).

Q: Which max response does the source give for Cc1cc(C(C)(C)C)cc(C)c1CC1=NCCN1 here?
A: The max response was -8.22% (inactive).

Q: For Cc1cc(-c2ccc(N=Nc3cc(S(=O)(=O)O)c4ccccc4c3N)c(C)c2)ccc1N=Nc1cc(S(=O)(=O)O)c2ccccc2c1N, which Potency is on record?
A: The Potency was 2.2 µM (active).

Q: Which max response does the source give for O=C(O)c1ccc2cc(C(=O)O)ccc2c1 here?
A: The max response was 7.36% (inactive).

Q: With CCCC(=O)OCOC(=O)C1=C(C)NC(C)=C(C(=O)OC)C1c1cccc(Cl)c1Cl (stereo not given) as the compound, how does the max response read?
A: Its max response is 2.11% (inactive).

Q: For Cc1c(C)c2c(c(C)c1OC(=O)c1cccnc1)CC[C@@](C)(CCC[C@H](C)CCC[C@H](C)CCCC(C)C)O2, which max response is on record?
A: The max response was -1.07% (inactive).

Q: Which Potency does the source give for C#CC1(O)CC[C@H]2[C@@H]3CCC4=CCCC[C@@H]4[C@H]3CC[C@@]21C (stereo not given in full) here?
A: The Potency was 19.5 µM (active) and 19 µM (active).

Q: Which max response does the source give for Cc1cc(=O)oc2cc(O)cc(O)c12 here?
A: Its max response is -8.17% (inactive).

Q: With COc1ccc2c(c1)c(CC(=O)OC/C=C(\C)CC/C=C(\C)CCC=C(C)C)c(C)n2C(=O)c1ccc(Cl)cc1 as the compound, how does the max response read?
A: The max response was -0.256% (inactive).

Q: Which max response does the source give for O=C(O)[C@H](O)[C@@H](O)[C@H](O[C@@H]1O[C@H](CO)[C@H](O)[C@H](O)[C@H]1O)[C@H](O)CO here?
A: Its max response is 11.3% (inactive).

Q: With CCOc1ccc2ccccc2c1C(=O)N[C@@H]1C(=O)N2[C@@H]1SC(C)(C)[C@@H]2C(=O)O as the compound, how does the max response read?
A: The max response was 1.12% (inactive).

Q: Which Potency does the source give for CN1CCN(Cc2cc(-c3ccc4[nH]c(=O)oc4c3)co2)[C@@H](c2ccc(F)cc2)C1 here?
A: The Potency was 26.5 µM (active).

Q: With CCN(CCN)c1cccc(C)c1 as the compound, how does the max response read?
A: Its max response is -16.9% (inactive) and 1.24% (inactive).

Q: For C#C[C@]1(O)CC[C@H]2[C@@H]3[C@H](C)CC4=C(CCC(=O)C4)[C@H]3CC[C@@]21C, which max response is on record?
A: Its max response is -25.5% (inactive).

Q: Which max response does the source give for Clc1ccnc(Cl)n1 here?
A: The max response was 11.8% (inactive).

Q: With CC(CCc1ccccc1)NCC(O)c1ccc(O)c(C(N)=O)c1 (stereo not given) as the compound, how does the max response read?
A: Its max response is 0.74% (inactive).
